Laboratory results published in the supplement of paper PMC9694430.

Tests used:
Test in all cases: thermal shift delta Tm vs DMSO control; higher = stronger stabilization (binding)
Settings in all cases: 12.5 µM; protein concentration 2 µM
LOC_OS02G45750-cb003 = tested on: LOC_OS02G45750-cb003
Outline: (§1)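 The melting temperature shift given here is a triplicate mean, measured against protein that received only DMSO. Melting temperatures came from Boltzmann fits of differential scanning fluorimetry data on E. coli-expressed, purified rice kinase domain constructs. Each 19.5 μl well contained 2 μM kinase, 100 mM potassium phosphate pH 7.5, 150 mM NaCl, 10% glycerol, 5 × SYPRO Orange and compound in DMSO. Plates were scanned from 25°C to 95°C at 0.05°C/s.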

LOC_OS02G54510-cb004 = tested on: LOC_OS02G54510-cb004
Outline: as §1

LOC_OS03G04050-cb001 = tested on: LOC_OS03G04050-cb001
Outline: as §1

LOC_OS03G12390-cb001 = tested on: LOC_OS03G12390-cb001
Outline: as §1

LOC_OS03G27990-cb004 = tested on: LOC_OS03G27990-cb004
Outline: as §1

LOC_OS03G50450-cb001 = tested on: LOC_OS03G50450-cb001
Outline: as §1

LOC_OS03G50810-cb003 = tested on: LOC_OS03G50810-cb003
Outline: as §1

LOC_OS04G35114-cb001 = tested on: LOC_OS04G35114-cb001
Outline: as §1

LOC_OS04G38480-cb003 = tested on: T1, LOC_OS04G38480-cb003
T1 sequence (whole entry): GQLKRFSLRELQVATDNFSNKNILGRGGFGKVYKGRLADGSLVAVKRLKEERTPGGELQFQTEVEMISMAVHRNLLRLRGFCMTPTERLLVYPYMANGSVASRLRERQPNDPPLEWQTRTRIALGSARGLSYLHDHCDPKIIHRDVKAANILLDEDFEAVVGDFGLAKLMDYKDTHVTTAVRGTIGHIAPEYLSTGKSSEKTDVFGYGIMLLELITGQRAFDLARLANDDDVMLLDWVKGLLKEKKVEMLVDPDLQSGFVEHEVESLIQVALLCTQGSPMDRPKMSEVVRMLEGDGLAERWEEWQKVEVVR
Outline: as §1

LOC_OS04G41100-cb001 = tested on: T2, LOC_OS04G41100-cb001
T2 sequence (whole entry): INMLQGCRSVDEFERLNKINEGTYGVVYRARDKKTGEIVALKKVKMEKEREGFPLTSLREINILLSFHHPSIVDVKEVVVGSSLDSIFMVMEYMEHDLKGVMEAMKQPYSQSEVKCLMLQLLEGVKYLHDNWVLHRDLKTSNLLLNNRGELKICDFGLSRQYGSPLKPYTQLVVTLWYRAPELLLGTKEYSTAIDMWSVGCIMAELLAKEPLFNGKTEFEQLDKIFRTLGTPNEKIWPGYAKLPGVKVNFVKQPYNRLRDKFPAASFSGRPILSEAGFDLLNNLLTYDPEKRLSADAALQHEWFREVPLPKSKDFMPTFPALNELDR
Outline: as §1

SMILES	thermal shift delta Tm (LOC_OS02G45750-cb003) [°C]	thermal shift delta Tm (LOC_OS02G54510-cb004) [°C]	thermal shift delta Tm (LOC_OS03G04050-cb001) [°C]	thermal shift delta Tm (LOC_OS03G12390-cb001) [°C]	thermal shift delta Tm (LOC_OS03G27990-cb004) [°C]	thermal shift delta Tm (LOC_OS03G50450-cb001) [°C]	thermal shift delta Tm (LOC_OS03G50810-cb003) [°C]	thermal shift delta Tm (LOC_OS04G35114-cb001) [°C]	thermal shift delta Tm (LOC_OS04G38480-cb003) [°C]	thermal shift delta Tm (LOC_OS04G41100-cb001) [°C]
CCOc1cc(N2CCC(O)CC2)ccc1Nc1ncc2c(n1)N(C)c1ccccc1C(=O)N2C	-0.35	-0.02	0.11	2.48	-0.12	0.38	0.11	0.71	1.18	0.38
Cc1cnc(Nc2ccc(OCCN3CCCC3)cc2)nc1Nc1cccc(S(=O)(=O)NC(C)(C)C)c1	2.37	0.89	0.72	3.03	1.33	1.51	3.13	3.12	1.88	0.68
CNc1nc(-c2ccc3c(N)n[nH]c3c2)cc(N2C[C@@H](C(=O)NC3CCCCC3)CC[C@H]2C)n1	0.45	0.92	0.58	0.25	0.2	0.38	0.87	0.5	1.14	0.66
C=CCc1ccc(O)c(-c2ccc(O)c(CC=C)c2)c1 [Honokiol]	-0.57	0.26	0.72	-0.04	0.52	0.5	0.47	0.36	1.32	0.48
C#Cc1cccc(Nc2ncnc3cc(OCCOC)c(OCCO)cc23)c1	3.92	0.67	0.26	2.39	0.08	0.13	0.83	6.33	1.21	0.13
CC(C)(C)c1nc(-c2ccc(NC(=O)Nc3cccc(C(F)(F)F)c3)c3ccccc23)c2c(N)nccn12 [kira6]	2.31	9.87	0.01	2.25	7.11	0.7	4.91	3.47	1.58	-0.01
Cc1cc(N2CCOCC2)cc2[nH]c(-c3c(NC[C@@H](O)c4cccc(Cl)c4)cc[nH]c3=O)nc12	3.33	2.85	0.49	5.81	1.27	4.61	3.54	4.79	-0.48	0.77
C[C@@H](N)c1ccc(C(=O)Nc2ccnc3[nH]ccc23)cc1	1.52	0.39	0.7	0.27	0.76	0.85	0.77	1.23	2.01	0.85
C=CC(=O)N1CC[C@@H](Oc2nc(Nc3ccc(N4CCC(N5CCN(C)CC5)CC4)cc3)c(C(N)=O)nc2CC)C1 [Naquotinib(ASP8273)]	0	3.07	0.21	9.13	5.37	4.82	5.96	8.09	3.19	0.5
COCCNCc1ccc(-c2cc3nccc(Oc4ccc(NC(=O)C5(C(=O)Nc6ccc(F)cc6)CC5)cc4F)c3s2)nc1 [Sitravatinib (MGCD516)]	6.42	1.08	0.75	0.75	1.06	0.57	3.13	6.52	3.71	3.13
